Most compounds without a hit are left out; they make up all but 10% or so of the library.
HP1b chromo inh – HTS for Inhibitors of HP1-beta Chromodomain Interactions with Methylated Histone Tails | Chromobox protein homolog 1 (Homo sapiens), P83916 | AlphaScreen HP1-beta / biotin-H3K9me3 peptide binding | Potency, µM (titrated, usually from 114 µM), for inactives: top-dose activity change, negative = inhibition, most hits filed as inhibitors | 390,000 tested, 0.56% active | AID 540317, 2011; further: potency means the concentration at half of the fitted maximal effect; nearly all actives have a fitted effect of over 70% in size
Target sequence (P83916 whole entry, looked up): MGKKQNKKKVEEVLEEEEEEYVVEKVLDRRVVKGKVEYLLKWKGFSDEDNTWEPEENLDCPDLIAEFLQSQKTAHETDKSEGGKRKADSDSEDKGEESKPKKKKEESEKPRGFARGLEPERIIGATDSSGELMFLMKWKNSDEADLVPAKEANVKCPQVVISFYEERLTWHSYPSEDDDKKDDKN
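AlphaScreen: HP1-beta (50 nM) preformed 30 min with biotin-H3(1-18)K9me3 peptide (50 nM) in PBS pH 7.4, 0.01% Tween-20. Compound added for 30 min at RT, then streptavidin donor/nickel chelate acceptor beads (10 ug/mL) for 30 min.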
Six1-Eya2 blk – qHTS Assay for Inhibitors of the Six1/Eya2 Interaction | AlphaScreen GST-Six1/His-Eya2 binding, biochemical; hits give low values | Homeobox protein SIX1 (Homo sapiens) + Protein phosphatase EYA2 (Homo sapiens), … | activity change, % (no concentration beside the values) | 360,000 tested, 0.56% active; in the data active means activity change below about -65%; inconclusive means mostly about -30% to -63%; further: on the % scale 0 is the no-effect control and ±100 the full control effect
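Compounds are tested against tagged Six1 and Eya2 proteins bridged by glutathione donor and nickel acceptor beads; after a one-hour incubation at 37 °C without light, AlphaScreen emission is recorded.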
JMJD2A Tudor inh – qHTS Assay for Inhibitors of JMJD2A-Tudor Domain; 390,000 tested, 4.4% active; AlphaScreen JMJD2A-Tudor / H3K4me3 peptide binding; Potency, µM (titrated, usually from 114 µM), for inactives: top-dose activity change, negative = inhibition, actives largely listed as inhibitors; Lysine-specific demethylase 4A (Homo sapiens), O75164; further: potency means the concentration at half of the fitted maximal effect; on the % scale 0 is the no-effect control and ±100 the full control effect; nearly all actives have a fitted effect of over 50% in size
BAZ2B block – qHTS Assay for Inhibitors of BAZ2B | Bromodomain adjacent to zinc finger domain protein 2B (Homo sapiens), Q9UIF8 | AlphaScreen BAZ2B-H3K14Ac peptide displacement | AID 504333, 2011 | Potency, µM (highest dose often 114 µM), inactives show top-dose activity change, negative = inhibition, hits mostly inhibitors | 360,000 tested, 4.4% active; further: potency means the concentration at half of the fitted maximal effect; on the % scale 0 is the no-effect control and ±100 the full control effect; nearly all actives have a fitted effect of over 60% in size
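AlphaScreen displacement of biotin-H3(5-23)K14Ac peptide (50 nM final) from BAZ2B (50 nM final) in PBS pH 7.4, 0.01% Tween-20; complex preformed 30 min RT, then compounds (top 110 uM) 30 min RT, beads 20 min dark.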
G9a inh – qHTS Assay for Inhibitors of Histone Lysine Methyltransferase G9a. Histone-lysine N-methyltransferase EHMT2 (Homo sapiens), Q96KQ7. G9a H3K9 monomethylation, AlphaScreen, 2 h. Potency, µM (series often up to 102 µM), without a hit: at the top dose activity, negative = inhibition, hits mostly inhibitors. 350,000 tested, 8.8% active; further: potency means the concentration at half of the fitted maximal effect; on the % scale 0 is the no-effect control and ±100 the full control effect; nearly all actives have a fitted effect of over 75% in size
Target sequence (Q96KQ7 913-1193 limits assumed): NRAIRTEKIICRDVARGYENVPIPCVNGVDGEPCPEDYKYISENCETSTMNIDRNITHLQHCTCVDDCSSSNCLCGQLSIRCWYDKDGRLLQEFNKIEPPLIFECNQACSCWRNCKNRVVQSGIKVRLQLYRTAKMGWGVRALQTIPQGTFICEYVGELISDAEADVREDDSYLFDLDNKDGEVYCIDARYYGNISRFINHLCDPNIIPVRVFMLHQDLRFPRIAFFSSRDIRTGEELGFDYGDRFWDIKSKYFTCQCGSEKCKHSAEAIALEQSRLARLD
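Readings reflect AlphaScreen signal from monomethyl-H3K9 antibody detection. HMT at 20 nM; substrate b-H3K9 500 nM; cofactor SAM 20 uM; 2 h RT reaction; compounds tested as titrations in qHTS with 15 min preincubation.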
CtBP-E1A blk – qHTS Assay for Inhibitors of the CtBP/E1A Interaction | CtBP / adenovirus E1A interaction (AlphaScreen) | AlphaScreen GST-E1A/His-CtBP binding, 1536-well; hits give low values | activity change, % (test concentration not listed) | 340,000 tested, 0.49% active | AID 651724, 2012; in the data active means activity change below about -65%; inconclusive means mostly about -30% to -63%; further: on the % scale 0 is the no-effect control and ±100 the full control effect
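In 5 uL wells, 23 nL compound meets equimolar GST-E1A and His-CtBP (5X stock 125 nM each) for 2 h, 37 °C. Beads (5X, 50 ug/mL) then 1 h, 37 °C, dark.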
* = called active by the depositor; ? = inconclusive; · = not tested or not shown; [ ] = remark or other dose. Unless noted, the call rests on the fitted dose curve; in most records, active means well fitted inhibition curve with a large enough effect; inconclusive means small, poorly fitted or top-dose-only effect; inactive means no such curve, though single readings can be large or run the other way.

SMILES	HP1b chromo inh	Six1-Eya2 blk	JMJD2A Tudor inh	BAZ2B block	G9a inh	CtBP-E1A blk
CC(CSc1n[nH]c(=S)s1)c1ccccc1 (stereo not given)	50µM*	-12	18µM*	·	·	-18
CC(C)(C)c1cc[n+](C2=C([O-])c3ccccc3C(=O)/C2=N\S(=O)(=O)c2cccs2)cc1	-15%	-1	-25%	-28%	·	-1
CC(C)(C)c1ccc(-c2nc(C#N)c(NCCCn3ccnc3)o2)cc1	?	-7	?	35µM*	·	-15
COC(=O)c1ccccc1NC(=O)c1cc2nc(-c3ccccc3)cc(-c3ccccc3)n2n1	47%	·	9%	3%	7%[59 µM]	·
Cc1nc(SCC(=O)N2CCN(c3ccccn3)CC2)c(C#N)c(C)c1C	8%	-2	-15%	·	·	-3
Clc1ccccc1CN1CCSCC1	?	-1	25µM*	?	-3%[0.501 µM]	8
Cc1cc(NC(=O)CSc2nnc(CNC(=O)c3ccc(C(C)(C)C)cc3)o2)no1	30%	-76*	-17%	7%	·	?
Cc1c(-c2n[nH]c(=S)n2-c2ccc(Br)cc2)nnn1-c1ccc(Cl)cc1	3%	-20	?	-37%	?	-5
CN(C)CCOC(=O)C1(c2ccccc2)CCCC1	15%	7	-18%	0%	-15%	1
Fc1cccc(NCc2ccoc2)c1	39%	2	-35%	-7%	40µM*	3
COc1cc(C2C(C(=O)OC(C)C)=C(C)Nc3[nH]c(=O)[nH]c(=O)c32)ccc1O (stereo not given)	45%	16	-13%	11%	-70%	-2
O=C(CCC1N=C2c3ccccc3N=C(SCc3ccc(F)cc3)N2C1=O)NC1CCCCC1 (stereo not given)	41%	·	-15%	-2%	-3%[59 µM]	·
O=C(Cn1nc(Cc2ccncc2)c2ccccc2c1=O)Nc1cccnc1Cl	29%	9	9%	4%	19%[59 µM]	4
CCc1cnc2c(c1SCC(=O)Nc1ccc(C)cc1C)c(=O)n(C)c(=O)n2C	45%	·	-8%	-1%	2%[59 µM]	·
COc1ccc(/C=C/C(=O)Nc2cc(S(=O)(=O)N3CCOCC3)ccc2N2CCCC2)cc1OC	-9%	-13	-28%	?	-28%	25
CCOC(=O)c1cnc(-n2[nH]c(C)cc2=O)[nH]c1=O	50µM*	-77*	2.8µM*	1.8µM*	?	-92*
CCC(C)(C)NC(=O)c1cccc(NC(=O)C(C)C)c1	-12%	4	40µM*	2%	·	2
CCN(CC)C(=O)c1ccc(S(=O)(=O)c2ccccc2)cc1	51%	27	-18%	16%	·	1
NNc1nc(-c2ccccc2)cc(-c2ccccc2)n1	30%	-1	-31%	?	-14%	5
Cc1ccc(-n2c(O)c(C=NC3CCS(=O)(=O)C3)c3ccccc3c2=O)cc1C (stereo not given)	9%	-2	-20%	-30%	6%[59 µM]	6
Cc1nnsc1C(=O)Oc1ccc(C#N)cc1	17%	·	89µM*	?	16µM*	·
COc1ccc(/C=C/C(=O)OCC(=O)Nc2ccc(N3CCOCC3)cc2)cc1	55%	3	-23%	-2%	30%	·
Cc1ccc(S(=O)(=O)N2CCN(c3nc(-c4cccnc4)nc4ccccc34)CC2)cc1	39%	·	-14%	·	·	·
CCCn1c(/N=C/c2c[nH]c3ccccc23)nc2ccccc21	-32%	-11	63µM*	?	9%[12.7 µM]	4
S=C(Cc1cccnc1)N1CCOCC1	?	10	79µM*	2%	2.2µM*	-7
SMILES	HP1b chromo inh	Six1-Eya2 blk	JMJD2A Tudor inh	BAZ2B block	G9a inh	CtBP-E1A blk
COc1cccc(N/N=C/c2cccc(Br)c2O)c1	?	-10	-31%	?	2.2µM*	-7
O=C(c1ccc(Cn2cc(Cl)cn2)o1)N1CCN(Cc2ccc3c(c2)OCO3)CC1	4%	0	-18%	?	45µM*	-6
COCC(=O)N(Cc1cc2cccc(C)c2[nH]c1=O)c1ccccc1	11%	7	-18%	-18%	-4%	2
COc1ccc(C(OCC(O)CNCCc2ccccc2)c2ccc(OC)cc2)cc1 (stereo not given)	?	3	3.5µM*	32µM*	6%[0.501 µM]	2
Cc1ccc2c(c1)c1c3n2CCN(C(=O)C2CC2)C3CCC1 (stereo not given)	-1%	-16	-34%	?	40µM*	-4
Oc1c(C(Nc2cccc(C(F)(F)F)c2)c2ccncc2)ccc2cccnc12 (stereo not given)	0%	-92*	32µM*	20µM*	28µM*	-94*
COc1cc(C(=O)Nc2ccc(NC(=O)c3ccccc3)nc2)cc(OC)c1OC	22%	-12	-6%	?	17%	-2
N=c1n(CCO)c2ccccc2n1Cc1ccccc1F	23%	·	-9%	-3%	5%[59 µM]	·
COc1ccc(CCNc2oc(COc3ccc(Cl)cc3)nc2C#N)cc1OC	-21%	·	?	20µM*	?	·
NC(=S)n1[nH]c(-c2ccc([N+](=O)[O-])cc2)c(N=Nc2ccc(Cl)cc2)c1=O	8%	-14	63µM*	5.6µM*	45µM*	-3
O=C(NCC(=O)N1CCN(S(=O)(=O)/C=C/c2ccccc2)CC1)c1ccccc1F	11%	11	-12%	-9%	-3%	7
COc1ccccc1C1=NN(C2=NN=C(N)Cc3ncnn32)C(O)(C(F)(F)F)C1 (stereo not given)	36%	?	-15%	15%	20%	-65*
Cc1ccccc1CNC(=O)CN1C(=O)CCCc2ccccc21	-4%	·	-20%	6%	4%[59 µM]	·
c1ccc(-c2noc(CN3CCN(c4ccccc4)CC3)n2)cc1	59%	-11	-13%	11%	-9%	-1
Cc1ccc(OC(C)C(=O)Nc2ccccc2C(=O)N2CCN(C)CC2)cc1 (stereo not given)	2%	-5	-4%	-22%	40µM*	-1
COC(=O)c1ccc(COc2ccccc2/C=C(\C#N)C(=O)Nc2ccc(C)cc2)cc1	15%	0	-12%	-23%	2%[59 µM]	0
CN(CCCC(=O)Nc1ccc(OC(F)F)cc1)S(=O)(=O)c1ccc(F)cc1	22%	16	1%	-7%	45µM*	-5
CCN(CC)C(=O)CC(c1ccccc1)c1ccco1 (stereo not given)	23%	1	-28%	0%	?	6
O=C1c2ccccc2C(=O)N1CCSc1n[nH]c(=S)s1	?	-2	18µM*	?	1.3µM*	1
